Measured values published in PubChem BioAssay (NCATS).
Records with an inconclusive call do not appear. A number with no mark means an inactive call. The source made the active and inactive calls. Calls come from the whole dose curve; as a rule, active = well fitted cell-killing curve with a large enough effect; inconclusive = small, poorly fitted or top-dose-only effect, or effect the other way; inactive = no such curve, though single readings can be large or run the other way.

Assay: Quantitative High-Throughput drug screen in 47 multiple myeloma cell lines against the NCATS MIPE library collection: U266_ATCC cell viability assay (AID 1919864); note: nearly all actives have a fitted effect of over 35% in size
Settings: U266 myeloma viability, CellTiter-Glo ATP luminescence, 48 h; series mostly up to 45.8 µM; viability (% of DMSO control): at the top concentration
Description: (§1) PI: Beverly A. Mock Ph.D.
(§2) Laboratory of Cancer Biology and Genetics,
(§3) Center for Cancer Research, National Cancer Institute,
(§4) National Institute of Health, Bethesda, Maryland
(§5) Drug resistance and disease progression are common in multiple myeloma (MM) patients, underscoring the need for new therapeutic combinations. […] We hypothesized that effective combinations would reduce MYC expression and enhance p16 activity. […] These preclinical data identify potentially useful drug combinations for evaluation in drug-resistant MM and reveal potential mechanisms of combined drug sensitivity.
(§6) Described herein is the primary MIPE qHTS used to cherrypick compounds. Validated compounds were then further tested for potential synergistic activiy.
(§7) [1] Peat TJ, Gaikwad SM, Dubois W, Gyabaah-Kessie N, Zhang S, Gorjifard S, Phyo Z, Andres M, Hughitt VK, Simpson RM, Miller MA, Girvin AT, Taylor A, Williams D, D'Antonio N, Zhang Y, Rajagopalan A, Flietner E, Wilson K, Zhang X, Shinn P, Klumpp-Thomas C, McKnight C, Itkin Z, Chen L, Kazandijian D, Zhang J, Michalowski AM, Simmons JK, Keats J, Thomas CJ, Mock BA. Drug combinations identified by high-throughput screening promote cell cycle transition and upregulate Smad pathways in myeloma. Cancer Lett. 2023 Aug 1;568:216284. doi: 10.1016/j.canlet.2023.216284. Epub 2023 Jun 24. PMID: 37356470; PMCID: PMC10408729.
(§8) SEQUENCE No. (e.g., 1, 2, 3, etc.); […] (e.g., Cells, Incubation, Reagent, etc.); VALUE and DESCRIPTION.
(§9) 1; Cells; 5 uL; white, solid bottom 1536-well Greiner assay plate.
(§10) 2; Compounds; 23 nL; Kalypsis pin tool (Wako USA) equipped with a 1536-well pin head to transfer to the assay plates.
(§11) 3; Incubation; 48 hours; 37C incubation.
(§12) 4; Reagent;5uL; CellTiter Glo (Promega).
(§13) 5; Detector; 425V; Luminescence; Viewlux PerkinElmer.
(§14) NOTES (numbers refer to Sequence numbers above)
(§15) 1. The cell-based screening methods employed in this study were like those previously published. Briefly, the corresponding myeloma cell lines were screened in 1,536-well plates with 500 cells, 5-uL per well for inhibition of cell viability (assessed by measuring ATP levels with CellTiterGlo).
(§16) 2. NCATS MIPE 4.0 library of approved and investigational drugs were added using the Kalypsis pin tool. Wells treated with DMSO only for 100% viability and media only for 0% viability were used as controls.
(§17) 3. The assay plates were covered and incubated for 48 hours in a 37C, 5% CO2 incubator with controlled humidity.
(§18) 4. After 48 hours, CellTilter-GloTM luminescent substrate mix (Promega) reagent was added to the assay plate and plates we incubated for 5 min at room temperature.
(§19) 5. Signal was measured as median relative luminescence units on a ViewLux (PerkinElmer) multiplate reader.
(§20) [1] Heske CM, Davis MI, Baumgart JT, Wilson K, Gormally MV, Chen L, Zhang X, Ceribelli M, Duveau DY, Guha R, Ferrer M, Arnaldez FI, Ji J, Tran HL, Zhang Y, Mendoza A, Helman LJ, Thomas CJ. Matrix Screen Identifies Synergistic Combination of PARP Inhibitors and Nicotinamide Phosphoribosyltransferase (NAMPT) Inhibitors in Ewing Sarcoma. Clin Cancer Res. 2017 Dec 1;23(23):7301-7311. doi: 10.1158/1078-0432.CCR-17-1121. Epub 2017 Sep 12. PMID: 28899971; PMCID: PMC6636827.
Potency is the fitted concentration of half-maximal effect.

Row | Compound | Potency | viability (% of DMSO control)
1 | C[C@]12CCC(=O)C=C1CC[C@@H]1[C@H]3CC[C@](C)(O)[C@@]3(C)CC[C@@H]12 | 38.2 µM (active) | –
2 | CN1C(=O)COc2c(C(=O)NC3CN4CCC3CC4)cc(Cl)cc21 (centres undefined) | – | 114%
3 | CN1C(=O)CCS(=O)(=O)C1c1ccc(Cl)cc1 (centres undefined) | – | 122%
4 | CC(C)c1cccc(C(C)C)c1O | – | 124%
5 | O=C(O)CCCc1ccc(N(CCCl)CCCl)cc1 | – | 106%
6 | CCC1(c2ccc(N)cc2)CCC(=O)NC1=O (centres undefined) | 1.32 µM (active) | –
7 | C[C@](O)(CS(=O)(=O)c1ccc(F)cc1)C(=O)Nc1ccc(C#N)c(C(F)(F)F)c1 | 0.935 µM (active) | –

Assay: Quantitative High-Throughput drug screen in 47 multiple myeloma cell lines against the NCATS MIPE library collection: XG1_PLB cell viability assay (AID 1919866); note: nearly all actives have a fitted effect of over 35% in size
Settings: CellTiter-Glo ATP, 48 h; series mostly up to 45.8 µM; viability: at the top concentration
In short: (§21)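 Myeloma cells (500/well) treated with MIPE 4.0 compounds for 48 h at 37 °C, 5% CO2. Viability read as ATP via CellTiter-Glo luminescence after 5 min at RT; DMSO-only wells = 100%, media-only = 0% viability.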

Row | Compound | viability | Potency
8 | CN1C(=O)COc2c(C(=O)NC3CN4CCC3CC4)cc(Cl)cc21 (centres undefined) | 113% | –
9 | O=P1(N(CCCl)CCCl)NCCCO1 (centres undefined) | – | 14.8 µM (active)
10 | CN1C(=O)CCS(=O)(=O)C1c1ccc(Cl)cc1 (centres undefined) | – | 16.6 µM (active)
11 | CC(C)c1cccc(C(C)C)c1O | 131% | –
12 | C[C@]12CC[C@H]3[C@@H](CC[C@@]45O[C@H]4C(O)=C(C#N)C[C@]35C)[C@H]1CC[C@H]2O | 105% | –
13 | O=C(O)CCCc1ccc(N(CCCl)CCCl)cc1 | – | 16.6 µM (active)
14 | CC(C)C[C@H](CN)CC(=O)O | 121% | –
15 | CCC1(c2ccc(N)cc2)CCC(=O)NC1=O (centres undefined) | 112% | –
16 | C[C@](O)(CS(=O)(=O)c1ccc(F)cc1)C(=O)Nc1ccc(C#N)c(C(F)(F)F)c1 | – | 0.418 µM (active)
17 | C[C@]12CC[C@@H]3c4ccc(OC(=O)N(CCCl)CCCl)cc4CC[C@H]3[C@@H]1CC[C@@H]2OP(=O)(O)O | 119% | –

Assay: Quantitative High-Throughput drug screen in 47 multiple myeloma cell lines against the NCATS MIPE library collection: VP6_DJ cell viability assay (AID 1919867); note: nearly all actives have a fitted effect of over 40% in size
Settings: ATP luminescence, 48 h; series mostly up to 45.8 µM; viability (% of DMSO): at the top concentration
In short: as §21

Row | Compound | viability (% of DMSO) | Potency
18 | CN1C(=O)COc2c(C(=O)NC3CN4CCC3CC4)cc(Cl)cc21 (centres undefined) | 117% | –
19 | O=P1(N(CCCl)CCCl)NCCCO1 (centres undefined) | 114% | –
20 | CN1C(=O)CCS(=O)(=O)C1c1ccc(Cl)cc1 (centres undefined) | 124% | –
21 | CC(C)c1cccc(C(C)C)c1O | 152% | –
22 | COc1cc(OC)c(OC)cc1C=O | 101% | –
23 | C[C@](O)(CS(=O)(=O)c1ccc(F)cc1)C(=O)Nc1ccc(C#N)c(C(F)(F)F)c1 | – | 0.662 µM (active)

Assay: Quantitative High-Throughput drug screen in 47 multiple myeloma cell lines against the NCATS MIPE library collection: UTMC2_PLB cell viability assay (AID 1919868); note: nearly all actives have a fitted effect of over 55% in size
Settings: CellTiter-Glo ATP luminescence, 48 h; series mostly up to 45.8 µM; viability (% of DMSO control): at the top concentration
Description: as §1, §2, §3, §4, §5, §6, §7, §8, §9, §10, §11, §12, §13, §14, §15, §16, §17, §18, §19, §20

Row | Compound | viability (% of DMSO control) | Potency
24 | C[C@]12CCC(=O)C=C1CC[C@@H]1[C@H]3CC[C@](C)(O)[C@@]3(C)CC[C@@H]12 | 160% [at 92.2 µM] | –
25 | CC(C)c1cccc(C(C)C)c1O | 230% | –
26 | COc1cc(OC)c(OC)cc1C=O | 151% | –
27 | C[C@]12CC[C@H]3[C@@H](CC[C@@]45O[C@H]4C(O)=C(C#N)C[C@]35C)[C@H]1CC[C@H]2O | 163% | –
28 | O=C(O)CCCc1ccc(N(CCCl)CCCl)cc1 | – | 18.7 µM (active)
29 | CCC1(c2ccc(N)cc2)CCC(=O)NC1=O (centres undefined) | 126% | –
